Hits are enriched below; roughly 19% of the tested compounds scored in any of these assays.
Pf growth 48h = inhibits P. falciparum growth in the first generation, 48 h. P. falciparum luciferase growth in erythrocytes, 48 h. hit rate 5.9% among 310,000. Potency, µM (series often up to 28.7 µM), for inactives: at the top dose activity change, negative = inhibition, usual class: inhibitors; note: potency is the fitted concentration of half-maximal effect; % is set by controls: 0 for no effect and ±100 for the full control effect
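Erythrocytes infected with P. falciparum carrying an integrated firefly luciferase reporter (2% hematocrit, 0.1% parasitemia final) were exposed to compounds in RPMI 1640 with 0.5% Albumax at 37 C, 5% CO2. Growth inhibition was scored as reduced luminescence.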
Pf growth 96h = P. falciparum growth inhibition at 96 hour, primary screen for plastid delayed-death inhibitors; Potency, µM (highest dose often 28.7 µM), for inactives: at the highest dose activity change, negative = inhibition, most hits filed as inhibitors; hit rate 6.9% among 320,000; P. falciparum luciferase reporter growth, 96 h; AID 504834; note: potency is the fitted concentration of half-maximal effect; % is set by controls: 0 for no effect and ±100 for the full control effect
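Plates of compound plus infected erythrocytes (2% hematocrit, 0.05% parasitemia final) incubate 96 hours, 37 C, 5% CO2. Detection reagent added; reduced luminescence from the parasites' luciferase reporter flags inhibition.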
AMA1 RON2 block = inhibitors of Plasmodium falciparum AMA1-RON2 interaction | AlphaScreen AMA1-biotinylated RON2 peptide binding | Potency, µM (series often up to 58.2 µM), for the others: at the highest dose activity change, negative = inhibition, actives largely listed as inhibitors | hit rate 0.2% among 360,000;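 note: potency is the fitted concentration of half-maximal effect; 0% = vehicle wells and -100% = peptide control; nearly all actives have a fitted effect of over 45% in size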
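AMA1 (3D7) with his tag at 25 nM final met compounds first, then biotinylated RON2 peptide at 25 nM; detection used donor plus acceptor beads, 10 µg/mL apiece, read by AlphaScreen after 30 min at room temperature.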
Shiga inhibitor = inhibitors of Shiga toxin in Vero cells; Vero cells, Shiga toxin protein synthesis inhibition reporter; inhibition, % at 38.7 µM; hit rate 9.2% among 290,000; in the data active = inhibition mostly above about 28%, no sharp cut-off; inactive = mostly below about 43%; note: 0% is about no effect
SARS PLpro yeast = blocks SARS-CoV papain-like protease in a yeast assay; Potency, µM (top dose mostly 32.9 µM), without a hit: at the top dose activity, positive = growth rescue, actives largely listed as activators; S. cerevisiae expressing SARS-CoV PLpro, growth rescue; hit rate 0.19% among 330,000; AID 485353; calls by dose curve; note: potency is the fitted concentration of half-maximal effect; 0% is about no effect; nearly all actives have a fitted effect of over 55% in size
CHX counter = counter-screen for Shiga toxin inhibitors: cycloheximide protein synthesis inhibition; hit rate 12% among 300,000; AID 2314; max response, %; cell reporter, cycloheximide protein synthesis inhibition counterscreen; in the data active = max response mostly above about 13%, no sharp cut-off; inactive = mostly below about 14%; note: read at 38.3 µM for the half of the compounds with a filed dose; 0% is about no effect
* = called active by the depositor; ? = inconclusive; / = no result given; [ ] = another dose, or the depositor's remark. Unless noted, calls come from the whole dose curve; as a rule, active = well fitted curve in the direction sought with a large enough effect; inconclusive = small, poorly fitted or top-dose-only effect, or another doubt; inactive = no such curve, though single readings can be large; an effect the other way counts as inactive or inconclusive.

SMILES	Pf growth 48h	Pf growth 96h	AMA1 RON2 block	Shiga inhibitor	SARS PLpro yeast	CHX counter
O=C(CSc1nnnn1-c1ccc(F)cc1)Nc1ccccc1F	24%	8.3µM*	1%	-4	1%	-1
O=C1CC(c2ccc(Cl)cc2)Oc2ccc(Cl)cc21 (stereo not drawn)	/	/	16%	/	/	/
COC(=O)c1nc2ccc(C)cn2c1F	/	-15%	4%	36	-2%	19*
Cc1c(NC(=O)Nc2ccc(F)cc2F)c(=O)n(-c2ccccc2)n1C	-3%	15%	6%	-12	1%	3
O=C(NCC1CCCO1)c1sc2ccccc2c1Cl (stereo not drawn)	187%	?	9%	73*	-6%	41*
CC(=O)Nc1cccc(OCC(O)Cn2cnc3ccccc32)c1 (stereo not drawn)	-5%	44%	4%	18	-1%	5
CCc1nc2oc3cc(OC)ccc3c(=O)c2c(=O)n1Cc1ccco1	12µM*	?	?	-8	2%	8
Cc1ccc(C(=O)N=c2sccn2C)cc1S(=O)(=O)N1CCOCC1	71%	-21%	-7%	/	0%	/
COc1cc(Br)cc(/C=C/c2ccc3cccc(O)c3n2)c1O	-12%[0.00184 µM]	10%	117%	75*	0%	32*
COCc1cc(CN2CCCC2)c(O)c2ncccc12	2.9µM*	?	9.5µM*	-10	0%	18
CCc1ccc(C(=O)NNc2cc(Cl)ccc2Cl)cc1	?	13%	4%	13	-2%	2
CCCCNC(=O)c1ccc(CNc2c(N3CCC(C(=O)OCC)CC3)c(=O)c2=O)cc1	12µM*	?	0%	3	-7%	-2
COC(=O)c1ccccc1C(=O)c1c(C)cc(C)cc1C	/	/	-12%	/	/	/
Cc1[nH]c2ccccc2c1N=Nc1cccc(C(=O)O)c1	168%	36%	-2%	108*	14%	58*
O=C(CN1C(=O)NC2(CCc3ccccc32)C1=O)Nc1ccc(Cl)cc1F (stereo not drawn)	/	/	-4%	/	/	/
COc1ccc(NC(=S)NC(=O)C2CCCCC2)cc1	-20%	29%	-4%	-5	1%	-3
CCc1nnc(NC(=O)CCNC(=O)c2ccco2)s1	?	3%	-11%	17	3%	-3
C/C(CC(=O)Nc1ccccn1)=N\NC(=O)c1ccncc1	?	17%	/	-3	2%	-5
C/C(CC(=O)Nc1ccccn1)=N\NC(=O)c1ccccc1O	10%	33%	35%	68*	?	52*
O=C(C1CCN(Cc2nc(-c3ccc(Cl)cc3)no2)CC1)N1CCOCC1	26%	0%	-10%	93	3%	0
CCN(CC(=O)NCc1ccc(Cl)cc1)C(=O)COc1ccc(Cl)cc1Br	-14%	36%	-2%	/	-24%	/
S=C(Nc1cccc(Cl)c1Cl)N1CCC2(CC1)OCCO2	14%	45%[1.15 µM]	-1%	8	0%	4
O=c1ccnc(S/C=C/c2ccccc2)[nH]1	14%	6%	2%	23	-26%	35*
CCc1nn2cc(C(=O)c3cc(Cl)ccc3O)cnc2c1-c1ccc(F)cc1	6.6µM*	?	-22%	-29	-92%	-2
COc1ccc(-n2c(SCC(N)=O)nnc2-c2ccc(NS(=O)(=O)c3ccc(C)cc3)cc2)cc1	/	10µM*	2%	-11	-9%	-3
CCCCn1c(N)c(N(CC(C)C)C(=O)c2ccc(-c3ccc(Cl)cc3)o2)c(=O)[nH]c1=O	17%	?	-4%	/	6%	/
